The whole screen tested about 310,000 compounds, of which about 14,000 (4.5%) showed an effect of 50% or more. The effect is printed as a negative number. Shown is part of a subset that was picked to be rich in strong results.
The molecules below were run against human ether-à-go-go-related gene (hERG) potassium channel (human, UniProt Q12809) (assay: primary screen, population patch clamp on CHO cells stably expressing hERG; higher = less effect of the substance).
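Note: peak tail current of the secondary pulse compared with the same well before compound.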

human ether-à-go-go-related gene (hERG) potassium channel, sequence (Q12809 whole entry, looked up): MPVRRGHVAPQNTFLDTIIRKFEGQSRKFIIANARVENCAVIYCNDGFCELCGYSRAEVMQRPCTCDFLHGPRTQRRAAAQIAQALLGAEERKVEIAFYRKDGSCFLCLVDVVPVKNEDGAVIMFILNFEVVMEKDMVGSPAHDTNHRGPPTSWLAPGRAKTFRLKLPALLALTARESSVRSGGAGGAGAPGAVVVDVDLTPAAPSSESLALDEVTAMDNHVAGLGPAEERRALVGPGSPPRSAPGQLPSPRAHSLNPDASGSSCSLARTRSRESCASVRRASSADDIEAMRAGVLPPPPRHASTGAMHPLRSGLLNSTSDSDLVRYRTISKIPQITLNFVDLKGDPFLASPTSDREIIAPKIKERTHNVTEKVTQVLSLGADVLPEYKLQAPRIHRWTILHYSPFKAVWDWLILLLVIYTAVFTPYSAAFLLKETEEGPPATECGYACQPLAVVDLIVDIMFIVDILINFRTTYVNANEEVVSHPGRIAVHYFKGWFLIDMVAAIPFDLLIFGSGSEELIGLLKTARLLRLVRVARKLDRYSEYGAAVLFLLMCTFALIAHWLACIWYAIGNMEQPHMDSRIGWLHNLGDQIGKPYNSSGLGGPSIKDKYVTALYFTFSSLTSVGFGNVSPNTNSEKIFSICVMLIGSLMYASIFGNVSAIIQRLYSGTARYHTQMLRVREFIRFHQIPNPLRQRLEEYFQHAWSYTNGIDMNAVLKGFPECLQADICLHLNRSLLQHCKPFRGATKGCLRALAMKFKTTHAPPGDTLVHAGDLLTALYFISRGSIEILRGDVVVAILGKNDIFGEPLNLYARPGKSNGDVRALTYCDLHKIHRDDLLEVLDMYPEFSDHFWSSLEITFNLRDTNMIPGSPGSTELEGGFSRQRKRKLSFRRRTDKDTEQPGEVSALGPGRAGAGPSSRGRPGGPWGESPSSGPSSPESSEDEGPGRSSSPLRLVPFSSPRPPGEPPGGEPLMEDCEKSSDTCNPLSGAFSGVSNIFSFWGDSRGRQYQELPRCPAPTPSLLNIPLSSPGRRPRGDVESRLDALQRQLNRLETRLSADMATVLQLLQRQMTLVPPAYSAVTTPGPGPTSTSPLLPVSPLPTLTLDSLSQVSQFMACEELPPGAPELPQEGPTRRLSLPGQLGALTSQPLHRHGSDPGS

Row | SMILES | hERG current change (%, negative = inhibition) at 10uM [%]
1 | CCN1CCN(c2c(S(=O)(=O)c3ccc(C)c(C)c3)cnc3ccc(F)cc23)CC1 | -53.4
2 | CCOc1ccc(N2C(=O)CC(N(CCc3ccc(OC)cc3)C(=O)c3cccc(F)c3)C2=O)cc1 (stereo not shown) | -63
3 | Cc1cccc(Nc2nc3c(S(=O)(=O)c4ccccc4)nnn3c3ccccc23)c1C | 12.6
4 | Cn1c(SCC(=O)N2CCCC2)nc2cccnc21 | 16.9
5 | COc1ccc(Cl)cc1Nc1nc(C)cc(C)c1C(N)=O | 14.3
6 | COc1cc(OC)cc(C(=O)N[C@H](C(=O)OCC(=O)Nc2ccc(F)c(F)c2)C(C)C)c1 | -8.85
7 | CC(C)Cn1c(N)c(C(=O)COC(=O)c2cc(C(F)(F)F)nc3c(C(F)(F)F)cccc23)c(=O)n(C)c1=O | 7.27
8 | COC(=O)C1CCN(Cc2ccc(C)cc2)CC1 | -22.2
9 | Cl.Fc1ccc(CCNCc2ccccc2Cl)cc1 | 1.24
10 | Cl.ON=C1c2cc(OCCN3CCCCC3)ccc2-c2ccc(OCCN3CCCCC3)cc21 | -58.1
11 | Cc1cc(Cl)ccc1NC(=O)CN1CCN(C(=O)c2ccco2)CC1 | -73.6
12 | CCCC(c1nnnn1Cc1ccc(F)cc1)N1CCN(C)CC1 (stereo not shown) | -2.88
13 | O=C(C[n+]1cc(-c2ccc(Cl)cc2)n2c1CCCCC2)c1ccccc1.[Br-] | -12.5
14 | CN(C(=S)NC(=O)C1(C)CC1(Cl)Cl)c1ccccc1 (stereo not shown) | 16.7
15 | C=CCn1c(SCC(=O)C(C)(C)C)nnc1-c1cccs1 | -14.3
16 | Cc1sc2nc(CSc3ncn[nH]3)[nH]c(=O)c2c1C | 33.7
17 | COc1ccc(NC(=O)CSc2nc3ccccc3c(=O)n2Cc2cccs2)c(OC)c1 | -6.23
18 | O=C1CSC(c2ccccc2)N1c1ccc(F)cc1F (stereo not shown) | 4.37
19 | CCOc1cc(CNCCc2cccc(F)c2)ccc1OC.O=C(O)C(=O)O | -43.8
20 | Cl.OC(COC(c1ccc(Cl)cc1)c1ccc(Cl)cc1)CN1CCc2ccccc2C1 (stereo not shown) | -61.6

Row | SMILES | hERG current change (%, negative = inhibition) at 10uM [%]
21 | O=C(c1cccc(Cl)c1)N1CCN(C(=O)c2ccco2)CC1 | -8.43
22 | COc1cc(/C=N/N2CCN(c3ccccc3)CC2)cc(OC)c1OC(C)=O | -39.4
23 | COc1ccc(CN2CCC(n3nccc3NC(=O)CCOc3ccccc3)CC2)cc1C | -68.7
24 | COC(=O)c1sc2ncn(-n3c(C)ccc3C)c(=O)c2c1C | 19.7
25 | Cc1nn2c(N3CCOCC3)c3c(nc2c1-c1ccccc1)CCCC3 | -14.8
26 | O=C(CCc1nnc2n(Cc3ccc(Cl)cc3)c(=O)c3ccccc3n12)N1CCN(c2ccccn2)CC1 | -57
27 | CCn1cc(C(=O)NCc2cccc(C(F)(F)F)c2)c(=O)c2ccc(C)nc21 | 2.71
28 | O=C(CC(C(=O)N1CCc2ccccc21)n1ccnc1)NCc1ccccc1 (stereo not shown) | -26.5
29 | CCN1CCN(c2ncnc3scc(-c4ccc(OC)cc4)c23)CC1 | -54.6
30 | CN(CCc1ccccn1)C(=O)c1ccc(OC2CCN(Cc3ccccn3)CC2)cc1 | 4.04
31 | N#Cc1nc(COc2ccccc2)oc1N1CCOCC1 | -19.6
32 | C=CCN(c1ccccc1)S(=O)(=O)c1cccc(C(=O)O)c1 | 16
33 | COc1ccc(-n2c(C)cc(/C=C/c3nc(O)c([N+](=O)[O-])c(=O)[nH]3)c2C)cc1 | 3.06
34 | C/C=C(\C)CN1CCN(c2cccc(C)c2C)CC1 | -3.49
35 | CN1CCN(C(=S)SCC(=O)Nc2ccc(Cl)cc2C(=O)c2ccccc2)CC1 | -29.8
36 | CSc1ccc(/C=N/NC(=O)c2sccc2C)cc1 | 15.4
37 | CCc1ccc(OCCSc2nc3ccccc3n2CC(=O)O)cc1 | 3.37
38 | CCN(CC)S(=O)(=O)c1ccc(C(=O)NC2CN3CCC2CC3)cc1 (stereo not shown) | 25.6
39 | NC(=O)C1CCN(CC(=O)Nc2cc(Cl)ccc2Oc2ccccc2)CC1 | -67
40 | CCOC(=O)C1(CCc2ccccc2)CCN(Cc2cccc3nccnc23)CC1 | -60.5

Reference: PMC4336329 (PLoS ONE, 2015)
